The campaign covered roughly 100,000 compounds. About 770 (0.77%) were called active. No stated cut-off is given here; in the data, active means inhibition above about 50%; inactive means the rest. The list comes from a sample in which actives are over-represented; it also holds similar structures and randomly drawn compounds.

In general, inhibition refers to the percentage by which the read-out fell short of the control.

The experiment deals with Gag-Pol polyprotein (Human immunodeficiency virus type 1 group M subtype B (isolate HXB2)) (UniProt P04585). The experiment is described as follows: RNase H inhibition, HIV 1 Gag Pol polyprotein, FRET biochemical assay, screening (AID 372). As to conditions: HIV-1 RT RNase H, FRET RNA/DNA substrate fluorescence; at 10 µM; stronger effect = higher value.
As for `COc1cc(OC)cc(C(=O)N2CCN(c3ccc([N+](=O)[O-])cc3Cl)CC2)c1`, the inhibition was 9% (inactive).
Turning to `COc1ccc([N+](=O)[O-])cc1-c1ccc(/C=N/n2cnnc2)o1`, the inhibition is 57% (active).
Consider `O=C1/C(=C/c2cccc(O)c2)SC(=S)N1c1ccc(O)cc1`, for which the inhibition was 26% (inactive).
As to `O=C(COc1ccccc1[N+](=O)[O-])N/N=C/c1cc(I)ccc1O`, the inhibition was 5% (inactive).
Take `Cc1cc(OCC(=O)N2CCN(c3ccccn3)CC2)ccc1Br`: the inhibition was 24% (inactive).
On to `O=C1NC(=S)NC(=O)C1=Cc1ccc(OCc2cccc3ccccc23)c(Br)c1`, for which the inhibition is 54% (active).
For `Cc1ccc(C(=O)NC(=S)Nc2ccc(Cl)cc2)cc1C`, the inhibition was 3% (inactive).
The value for `O=C(Nc1cccc(Cl)c1)OCCOc1ccccc1` was 48% (inactive); that for `O=C(c1nn2c(C(F)(F)F)cc(-c3cccs3)nc2c1Br)N1CCOCC1` was 0% (inactive); that for `Cc1cc(C)c(S(=O)(=O)Nc2cc(Br)c(O)c3ccccc23)c(C)c1` was 18% (inactive).
With `COC(=O)C1=C(C)N(C)C(=O)NC1c1cc2c(cc1[N+](=O)[O-])OCO2` (stereo not drawn), the inhibition is 3% (inactive).
The same measure for `CC(C(=O)N1CCOCC1)N1C(=O)c2cccc3cccc(c23)C1=O` (stereo not drawn): 19% (inactive); for `CCc1ccc(C2Nc3ccccc3NC3=C2C(=O)CC(c2ccc(OC)cc2)C3)s1` (stereo not drawn): 7% (inactive).
As for `COCCNC(=O)COc1ccc(Cl)cc1Br`, the inhibition is 14% (inactive).
As to `Cc1cccc(C)c1OCCOc1ccc(C=C2C(=O)NC(=S)NC2=O)cc1`, the inhibition is 36% (inactive).
The same measure for `c1ccc(CCCN2CCN(Cc3cccnc3)CC2)cc1`: 5% (inactive); for `Cc1ccc([N+](=O)[O-])cc1NC(=O)c1cccc2c1C(=O)c1ccccc1-2`: 0% (inactive).
The value for `COc1ccc(-c2n[nH]c(=S)n2N=C/C(Br)=C/c2ccccc2)cc1` was 21% (inactive).
As for `CCOC(=O)C1=C(C)N=c2s/c(=C\c3ccc(OCc4cccc5ccccc45)c(OCC)c3)c(=O)n2C1c1ccc(OC)c(OC)c1` (stereo not drawn), the inhibition was 0% (inactive).
As to `CCOC(=O)c1c(N)sc2c1CCc1ccccc1-2`, the inhibition was 51% (active).
Regarding `Cc1cc(NC(=O)c2ccc(-c3ccc(Cl)cc3)o2)ccc1NC(=O)c1ccco1`, the inhibition is 11% (inactive).
For `CC(C)c1ccc(OCC(=O)Nc2ncc(S(=O)(=O)c3ccc([N+](=O)[O-])cc3)s2)cc1`, the inhibition is 58% (active).
The value for `O=c1cc2oc3cc(O)c(O)cc3c(-c3ccccc3[N+](=O)[O-])c-2cc1O` was 69% (active).
As for `CC1=C(C(=O)Nc2ccccc2)C(c2cccc(Br)c2)NC(=S)N1` (stereo not drawn), the inhibition was 8% (inactive).
The same measure for `Cc1cccc(CSCc2nnc(NC(=O)Nc3ccc(Cl)cc3Cl)s2)c1`: 53% (active); for `C=CCOC(=O)C1=C(C)N(CC)C(=O)NC1c1ccc([N+](=O)[O-])cc1` (stereo not drawn): 57% (active).
As for `O=C(NCc1ccc(Cl)cc1)c1ccco1`, the inhibition is 0% (inactive).
The same measure for `COCCOC(=O)C1=C(C)NC(=O)NC1c1ccc(C)s1` (stereo not drawn): 8% (inactive).
As for `COc1ccc(OCCOc2ccc(Br)cc2/C=C2\SC(=S)NC2=O)cc1`, the inhibition was 34% (inactive).
For the compound `N#Cc1ccccc1COc1ccc(C=C2C(=O)NC(=S)NC2=O)cc1Br`, the inhibition was 46% (inactive).
The same measure for `O=C(COc1ccccc1)Nc1ccc(-c2nc3cc(Cl)ccc3o2)cc1`: 23% (inactive); for `COC(=O)c1cccc(-c2ccc(/C=C3\C(=O)N(c4ccc(S(N)(=O)=O)cc4)N=C3C)o2)c1`: 28% (inactive).
Regarding `Cc1ccc(/C=C2\SC(=S)N(CCC(=O)Nc3cc([N+](=O)[O-])ccc3O)C2=O)cc1`, the inhibition is 0% (inactive).
In the case of `Cc1ccccc1-c1nc2c3c4c(sc3ncn2n1)CCCCC4`, the inhibition is 8% (inactive).
Take `CCc1ccccc1N1C(=O)/C(=C/c2ccc(N3CCCCC3)o2)C(=O)NC1=S`: the inhibition is 19% (inactive).
The value for `CC(C)(C)C1=CC(Cl)=C(C(C)(C)C)C(=O)C1=O` was 5% (inactive); that for `COc1cccc(OCCOC(=O)Nc2ccc(Cl)c(Cl)c2)c1` was 50% (active).
In the case of `O=C(CSc1nc2ccccc2s1)NC1CCCCC1`, the inhibition was 0% (inactive).
The value for `COC(=O)C1=C(C(=O)OC)SC2(S1)C(C(=O)OC)=C(C(=O)OC)SC1=C2c2ccccc2N(C)C1(C)C` was 11% (inactive); that for `O=C(N/N=C/c1cccc(O)c1O)c1cc(O)cc(O)c1` was 86% (active).
The same measure for `COc1ccc(C(=O)NC(=S)Nc2nc(-c3cccc([N+](=O)[O-])c3)cs2)cc1Cl`: 54% (active); for `Cc1ccc(NCC(=O)N/N=C\c2ccccc2OCC(=O)O)cc1`: 7% (inactive); for `CCOc1ccc(C(=O)Nc2cccc(-c3nc4cc(C)ccc4o3)c2C)cc1Br`: 11% (inactive).
Regarding `O=C(N/N=C/c1ccc(Cl)c([N+](=O)[O-])c1)c1ccccn1`, the inhibition is 11% (inactive).
Turning to `O=C(N/N=C\c1cc(Br)ccc1O)c1cnccn1`, the inhibition is 7% (inactive).
With `Cc1ccc(Nc2cc(N3CCN(c4ccccc4Cl)CC3)c([N+](=O)[O-])cc2[N+](=O)[O-])cc1`, the inhibition was 13% (inactive).
The value for `C/C(=N\NC(=O)c1cc(C)[nH]n1)c1ccc(N)cc1` was 5% (inactive); that for `COc1ccc(CNC(=O)CN(Cc2ccccc2)S(=O)(=O)c2ccccc2)cc1` was 10% (inactive).
Consider `COc1ccc(/C=C2\SC(=NCc3ccccc3)N(Cc3ccccc3)C2=O)cc1OC`, for which the inhibition was 54% (active).
The same measure for `COc1ccccc1NC(=O)Nc1nnc(-c2ccccc2SCc2ccc(F)cc2)s1`: 10% (inactive); for `COC(=O)c1ccc(NC(=O)c2ccc3c(c2)C(=O)N(c2cccc([N+](=O)[O-])c2)C3=O)cc1`: 10% (inactive); for `CCCOc1ccccc1/C=C1/SC(N2CCN(c3ccc(Cl)cc3)CC2)=NC1=O`: 12% (inactive).
For the compound `CC(=O)Nc1ccc(S(=O)(=O)Oc2cccc(/C=C3\SC(=S)NC3=O)c2)cc1`, the inhibition was 8% (inactive).
`Cc1cc2nc(-c3ccc(C)c(NC(=O)c4cccc([N+](=O)[O-])c4)c3)oc2cc1C`: the inhibition is 15% (inactive).
The value for `COc1ccc(OCCOC(=O)Nc2ccc(Cl)c(Cl)c2)cc1` was 34% (inactive); that for `CC1SC(c2cccc(Cl)c2)NC1=O` (stereo not drawn) was 0% (inactive); that for `COc1ccc(-c2cc(-c3ccccc3)nc(-c3ccc(C)o3)c2)cc1` was 16% (inactive).
For `O=C(COc1cccc(Br)c1)N/N=C/c1ccc(Cl)cc1`, the inhibition is 7% (inactive).

The values above are taken from PubChem BioAssay AID372 (MTDP, 2006).
